According to the supplement of paper PMC10849652:
About 8,800 targets were measured; listed, in parts, are those with a hit and a random draw of the rest. About 0.5% of all pairs of compound and target were hits.

Columns and labels:
Experiment in all cases: log2 fold change, soluble protein after heating vs DMSO (PISA); higher = thermal stabilisation; K562 lysate, 10 uM; active = over 0.2 and 3.5 SD of the protein, either way, in both replicates (recomputed)
erlotinib = compound: C#Cc1cccc(Nc2ncnc3cc(OCCOC)c(OCCOC)cc23)c1 [erlotinib]
In short: (§1)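 Thermal stability, expressed as log-two fold change relative to solvent controls, is given from duplicates. Crude K562 extract in PBS pH 7.4 with 1 mM MgCl2, at 1 mg/mL protein, was treated with 10 μM compound for 30 min and heated in aliquots for 3 min across 48°C-58°C. After pooling, adjustment to 0.5% NP-40 at 4°C and centrifugation at 21,000xg for 90 min, supernatant protein was measured by TMTpro 16plex LC-MS/MS with channel sums equalised.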

[1] = compound: C/C(=N\NC(=O)C1=CC(=CC=C1)S(=O)(=O)N2CCOCC2)/C3=C(C=CC(=C3)Cl)O
In short: as §1

[2] = compound: C1=CC(=CC=C1C2=NC3=C(N2)C=C(C=C3)C(=O)N)OC4=CC=C(C=C4)Cl
In short: as §1

[3] = compound: C1=CC2=C(C=CC(=C2)/C=C\3/C(=O)NC(=NCC4=CC=CS4)S3)N=C1
In short: as §1

[4] = compound: C1=CC2=NC=CN=C2C=C1/C=C/3\C(=O)NC(=O)S3
In short: as §1

[5] = compound: C1=CC=C(C=C1)C2=NC(=C(N2)C3=CC=NC=C3)C4=CC(=C(C=C4)Cl)O
In short: as §1

[6] = compound: C1=CC=C2C(=C1)C3=NNC4=CC=CC(=C43)C2=O
In short: as §1

[7] = compound: C1CCN(C1)C(=O)NC2=CC=CC(=C2)NC3=NC=C(C(=N3)NCCC4=CN=CN4)Br
In short: as §1

[8] = compound: C1CN(CCC1(CC2=CC=C(C=C2)Cl)N)C3=NC=NC4=C3C=CN4
In short: as §1

IRAK-1-4 Inhibitor I = compound: C1COCCN1CCN2C3=CC=CC=C3N=C2NC(=O)C4=CC(=CC=C4)[N+](=O)[O-] [IRAK-1-4 Inhibitor I]
In short: as §1

ibrutinib = compound: C=CC(=O)N1CCC[C@@H](n2nc(-c3ccc(Oc4ccccc4)cc3)c3c(N)ncnc32)C1 [ibrutinib]
In short: as §1

[9] = compound: CC(=O)c1cnc2ccc(-c3cc(Cl)c(O)c(Cl)c3)nc2c1N[C@H]1CC[C@H](CN(C)C)CC1
In short: as §1

ralimetinib = compound: CC(C)(C)Cn1c(N)nc2ccc(-c3[nH]c(C(C)(C)C)nc3-c3ccc(F)cc3)nc21 [ralimetinib]
In short: as §1

[10] = compound: CC(C)(O)CC(=O)NCCn1ccc2ncnc(Nc3ccc(Oc4cccc(C(F)(F)F)c4)c(Cl)c3)c21
In short: as §1

[11] = compound: CC(C)C1=C2N=C(C=C(N2N=C1)NCC3=CC=CC=C3)NCCCCCCN
In short: as §1

[12] = compound: CC1=C(C(CC(=O)N1)C2=CC=C(C=C2)C(F)(F)F)C(=O)NC3=C(C=C4C(=C3)C=NN4)F
In short: as §1

[13] = compound: CC1=C(C2=C(C=C1)C(=O)C3=CC=CC=C3N2CCCN)C
In short: as §1

[14] = compound: CC1=C(C=C(C=C1)NC(=O)C2=CC(=CC=C2)C(C)(C)C#N)NC3=CC4=C(C=C3)N=CN(C4=O)C
In short: as §1

[15] = compound: CC1=C(C=C(C=C1)NC(=O)C2=CC(=CC=C2)N(C)C)NC(=O)C3=CC=C(C=C3)O
In short: as §1

[16] = compound: CC1=CC=C(C=C1)SC2=C3C=C(SC3=CN=C2)C(=O)N
In short: as §1

Measured: log2 fold change

TPP2 (UniProt P29144)
inactive: erlotinib -0.001 | [1] -0.098 | [2] 0.01 | [3] 0.001 | [4] 0.006 | [5] 0 | [6] -0.02 | [7] -0.003 | [8] -0.005 | IRAK-1-4 Inhibitor I -0.002 | ibrutinib -0.018 | [9] -0.016 | ralimetinib -0.002 | [10] 0.014 | [11] -0.012 | [12] -0.013 | [13] 0.003 | [14] 0.008 | [15] 0.012 | [16] 0.002

TTC5 (UniProt Q8N0Z6)
inactive: erlotinib -0.015 | [1] -0.089 | [2] -0.014 | [3] -0.034 | [4] 0.041 | [5] 0.022 | [6] 0.016 | [7] 0.017 | [8] 0.033 | IRAK-1-4 Inhibitor I -0.008 | ibrutinib 0.019 | [9] 0.007 | ralimetinib 0.017 | [10] 0.001 | [11] 0.042 | [12] -0.089 | [13] -0.01 | [14] 0.017 | [15] 0.016 | [16] -0.001

TBL2 (UniProt Q9Y4P3)
Sequence of UniProt Q9Y4P3 (Q9Y4P3 whole entry, looked up): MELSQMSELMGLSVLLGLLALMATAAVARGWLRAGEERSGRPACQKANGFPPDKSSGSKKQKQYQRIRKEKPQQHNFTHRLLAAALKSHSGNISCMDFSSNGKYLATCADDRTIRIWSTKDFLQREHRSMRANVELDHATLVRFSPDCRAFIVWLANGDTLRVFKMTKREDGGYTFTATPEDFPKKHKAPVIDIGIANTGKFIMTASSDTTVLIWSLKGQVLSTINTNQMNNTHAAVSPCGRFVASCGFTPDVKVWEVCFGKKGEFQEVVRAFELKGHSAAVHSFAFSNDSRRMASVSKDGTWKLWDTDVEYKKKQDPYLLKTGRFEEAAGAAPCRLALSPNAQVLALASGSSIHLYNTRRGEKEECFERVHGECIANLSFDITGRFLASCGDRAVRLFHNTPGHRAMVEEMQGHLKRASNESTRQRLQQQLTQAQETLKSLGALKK
inactive: erlotinib -0.019 | [1] 0.061 | [2] -0.027 | [3] 0.061 | [4] -0.023 | [5] 0.038 | [6] -0.06 | [7] -0.027 | [8] 0.001 | IRAK-1-4 Inhibitor I -0.022 | ibrutinib 0.014 | [9] 0.059 | ralimetinib 0.005 | [10] -0.001 | [11] 0 | [12] 0.045 | [13] 0.031 | [14] -0.008 | [15] 0.03 | [16] 0.05

UBR4 (UniProt Q5T4S7)
inactive: erlotinib 0 | [1] 0.039 | [2] -0.016 | [3] 0.017 | [4] -0.006 | [5] 0.008 | [6] -0.01 | [7] -0.021 | [8] 0.002 | IRAK-1-4 Inhibitor I -0.009 | ibrutinib -0.019 | [9] -0.008 | ralimetinib 0.02 | [10] -0.011 | [11] -0.02 | [12] 0.003 | [13] 0.011 | [14] 0.009 | [15] 0.014 | [16] 0.01

TOPBP1 (UniProt Q92547)
inactive: erlotinib 0.004 | [1] -0.056 | [2] -0.034 | [3] 0.018 | [4] 0.002 | [5] 0.003 | [6] -0.009 | [7] -0.134 | [8] 0.072 | IRAK-1-4 Inhibitor I -0.006 | ibrutinib 0.012 | [9] 0.003 | ralimetinib 0.011 | [10] 0.011 | [11] 0.006 | [12] -0.02 | [13] -0.01 | [14] -0.035 | [15] 0.041 | [16] 0.055

TMPO (UniProt P42166)
Sequence of UniProt P42166 (P42166 whole entry, looked up): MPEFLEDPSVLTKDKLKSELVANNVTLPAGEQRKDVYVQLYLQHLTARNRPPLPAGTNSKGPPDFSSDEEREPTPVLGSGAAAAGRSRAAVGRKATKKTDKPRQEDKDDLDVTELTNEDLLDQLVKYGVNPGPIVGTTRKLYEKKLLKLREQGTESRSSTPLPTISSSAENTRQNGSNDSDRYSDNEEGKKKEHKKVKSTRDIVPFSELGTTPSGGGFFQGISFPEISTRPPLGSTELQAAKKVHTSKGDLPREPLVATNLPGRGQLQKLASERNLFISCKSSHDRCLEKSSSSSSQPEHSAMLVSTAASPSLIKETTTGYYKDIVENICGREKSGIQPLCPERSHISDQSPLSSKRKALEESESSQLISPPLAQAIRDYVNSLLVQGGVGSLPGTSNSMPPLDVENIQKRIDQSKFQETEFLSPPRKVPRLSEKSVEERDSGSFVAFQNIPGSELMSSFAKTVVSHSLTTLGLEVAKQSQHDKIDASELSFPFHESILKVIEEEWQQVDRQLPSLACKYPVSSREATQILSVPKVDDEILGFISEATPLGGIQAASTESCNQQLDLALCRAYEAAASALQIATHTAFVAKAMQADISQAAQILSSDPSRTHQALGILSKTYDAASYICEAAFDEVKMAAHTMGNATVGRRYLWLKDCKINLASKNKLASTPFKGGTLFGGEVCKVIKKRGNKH
inactive: erlotinib 0.026 | [1] -0.038 | [2] 0.012 | [3] -0.097 | [4] -0.03 | [5] -0.024 | [6] -0.026 | [7] -0.004 | [8] 0.005 | IRAK-1-4 Inhibitor I 0.008 | ibrutinib -0.025 | [9] -0.018 | ralimetinib -0.087 | [10] -0.004 | [11] 0.018 | [12] 0.011 | [13] 0 | [14] 0.024 | [15] 0.047 | [16] -0.026

TRIP12 isoform 2 (UniProt Q14669)
Sequence of UniProt Q14669 (Q14669 whole entry, looked up): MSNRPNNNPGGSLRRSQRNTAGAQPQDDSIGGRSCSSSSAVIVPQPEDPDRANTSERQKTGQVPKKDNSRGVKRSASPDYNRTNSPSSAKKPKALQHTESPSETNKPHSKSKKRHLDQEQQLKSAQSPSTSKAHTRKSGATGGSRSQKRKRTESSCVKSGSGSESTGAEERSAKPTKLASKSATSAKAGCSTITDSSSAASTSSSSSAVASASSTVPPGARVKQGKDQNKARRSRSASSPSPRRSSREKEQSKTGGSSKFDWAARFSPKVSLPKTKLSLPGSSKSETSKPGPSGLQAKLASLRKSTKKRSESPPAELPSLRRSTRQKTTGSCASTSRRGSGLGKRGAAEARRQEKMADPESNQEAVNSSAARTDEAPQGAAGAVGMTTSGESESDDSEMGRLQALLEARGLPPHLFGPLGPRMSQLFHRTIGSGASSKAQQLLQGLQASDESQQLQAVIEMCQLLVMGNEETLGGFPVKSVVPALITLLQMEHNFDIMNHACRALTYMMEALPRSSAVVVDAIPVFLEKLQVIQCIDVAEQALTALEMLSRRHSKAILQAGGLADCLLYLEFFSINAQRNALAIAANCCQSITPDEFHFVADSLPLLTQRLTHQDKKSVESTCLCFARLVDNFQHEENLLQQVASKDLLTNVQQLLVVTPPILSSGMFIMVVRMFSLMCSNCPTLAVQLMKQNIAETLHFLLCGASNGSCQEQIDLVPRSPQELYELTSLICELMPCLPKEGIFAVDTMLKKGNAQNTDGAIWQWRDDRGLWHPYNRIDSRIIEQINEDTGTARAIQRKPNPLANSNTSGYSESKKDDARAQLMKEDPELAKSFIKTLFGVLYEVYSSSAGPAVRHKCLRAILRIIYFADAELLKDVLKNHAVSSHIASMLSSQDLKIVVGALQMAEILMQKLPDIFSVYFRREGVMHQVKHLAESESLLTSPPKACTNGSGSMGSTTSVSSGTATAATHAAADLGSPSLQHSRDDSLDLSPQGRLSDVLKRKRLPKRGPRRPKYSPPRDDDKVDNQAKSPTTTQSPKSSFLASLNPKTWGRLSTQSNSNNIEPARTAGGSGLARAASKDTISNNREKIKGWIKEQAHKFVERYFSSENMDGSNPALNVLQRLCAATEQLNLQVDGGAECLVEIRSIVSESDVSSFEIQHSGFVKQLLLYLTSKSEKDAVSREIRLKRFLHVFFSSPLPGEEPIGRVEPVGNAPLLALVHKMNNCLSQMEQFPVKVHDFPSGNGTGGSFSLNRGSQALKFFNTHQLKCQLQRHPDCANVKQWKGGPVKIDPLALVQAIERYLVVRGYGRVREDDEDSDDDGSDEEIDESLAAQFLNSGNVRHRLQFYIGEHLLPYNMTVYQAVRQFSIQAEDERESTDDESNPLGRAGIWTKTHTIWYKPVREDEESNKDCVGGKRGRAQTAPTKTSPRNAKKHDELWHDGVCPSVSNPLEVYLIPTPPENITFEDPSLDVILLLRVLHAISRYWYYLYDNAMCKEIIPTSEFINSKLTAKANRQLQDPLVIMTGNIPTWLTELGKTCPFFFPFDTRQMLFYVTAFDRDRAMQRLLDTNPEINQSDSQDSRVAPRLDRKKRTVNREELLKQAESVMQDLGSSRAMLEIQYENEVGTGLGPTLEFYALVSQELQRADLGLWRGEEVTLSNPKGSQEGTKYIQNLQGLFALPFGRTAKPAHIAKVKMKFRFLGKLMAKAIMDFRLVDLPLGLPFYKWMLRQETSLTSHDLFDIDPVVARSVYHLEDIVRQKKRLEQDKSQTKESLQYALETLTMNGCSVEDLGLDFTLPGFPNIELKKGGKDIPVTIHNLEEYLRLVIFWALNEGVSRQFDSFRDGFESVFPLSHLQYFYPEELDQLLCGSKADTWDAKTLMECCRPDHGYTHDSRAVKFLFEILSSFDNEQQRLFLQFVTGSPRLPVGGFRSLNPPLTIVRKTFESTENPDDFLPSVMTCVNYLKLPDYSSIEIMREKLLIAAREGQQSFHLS
inactive: erlotinib 0.034 | [1] 0.013 | [2] -0.014 | [3] 0.004 | [4] 0.024 | [5] -0.027 | [6] -0.02 | [7] 0.019 | [8] -0.021 | IRAK-1-4 Inhibitor I -0.032 | ibrutinib 0 | [9] -0.031 | ralimetinib 0.109 | [10] 0.044 | [11] -0.028 | [12] -0.004 | [13] 0.066 | [14] 0.058 | [15] -0.012 | [16] 0.031

TPM4 (UniProt P67936)
Sequence of UniProt P67936 (P67936 whole entry, looked up): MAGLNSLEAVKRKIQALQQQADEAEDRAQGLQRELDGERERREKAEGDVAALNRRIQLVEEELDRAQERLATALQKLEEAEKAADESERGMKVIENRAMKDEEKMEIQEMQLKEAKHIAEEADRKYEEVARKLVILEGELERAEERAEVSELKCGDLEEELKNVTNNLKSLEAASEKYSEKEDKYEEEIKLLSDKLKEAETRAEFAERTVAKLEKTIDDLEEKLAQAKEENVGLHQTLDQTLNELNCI
inactive: erlotinib 0.028 | [1] 0.048 | [2] 0.005 | [3] 0.058 | [4] -0.012 | [5] 0.001 | [6] 0.009 | [7] -0.064 | [8] -0.012 | IRAK-1-4 Inhibitor I 0.028 | ibrutinib -0.019 | [9] -0.021 | ralimetinib 0.003 | [10] -0.023 | [11] -0.023 | [12] -0.038 | [13] 0.012 | [14] 0.01 | [15] 0.013 | [16] 0.006

TCF3 (UniProt P15923)
inactive: erlotinib 0.027 | [1] -0.028 | [2] 0.067 | [3] 0.004 | [4] 0.016 | [5] 0.011 | [6] 0.07 | [7] -0.005 | [8] 0.022 | IRAK-1-4 Inhibitor I 0.04 | ibrutinib 0.001 | [9] 0.027 | ralimetinib 0.014 | [10] -0.028 | [11] -0.005 | [12] -0.034 | [13] -0.074 | [14] -0.061 | [15] -0.045 | [16] -0.016

TDRKH (UniProt Q9Y2W6)
inactive: erlotinib -0.067 | [1] 0.023 | [2] -0.017 | [3] -0.018 | [4] -0.065 | [5] 0.02 | [6] -0.086 | [7] -0.011 | [8] -0.022 | IRAK-1-4 Inhibitor I 0.047 | ibrutinib -0.028 | [9] -0.023 | ralimetinib 0.033 | [10] -0.027 | [11] -0.02 | [12] 0.003 | [13] -0.008 | [14] -0.006 | [15] -0.005 | [16] -0.035

TELO2 (UniProt Q9Y4R8)
inactive: erlotinib 0.023 | [1] 0.006 | [2] -0.035 | [3] 0.025 | [4] 0.048 | [5] 0 | [6] 0.011 | [7] -0.031 | [8] 0.002 | IRAK-1-4 Inhibitor I 0.009 | ibrutinib -0.023 | [9] 0 | ralimetinib 0.019 | [10] -0.052 | [11] 0.002 | [12] 0.029 | [13] -0.015 | [14] 0.006 | [15] 0.014 | [16] 0.017

TEX30 (UniProt Q5JUR7)
Sequence of UniProt Q5JUR7 (Q5JUR7 whole entry, looked up): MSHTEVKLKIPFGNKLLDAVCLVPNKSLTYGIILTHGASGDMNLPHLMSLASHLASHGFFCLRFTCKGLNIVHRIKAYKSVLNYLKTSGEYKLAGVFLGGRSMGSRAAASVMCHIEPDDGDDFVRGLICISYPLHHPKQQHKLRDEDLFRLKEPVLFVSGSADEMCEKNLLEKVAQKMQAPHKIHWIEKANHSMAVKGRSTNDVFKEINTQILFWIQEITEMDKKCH
inactive: erlotinib -0.012 | [1] -0.106 | [2] -0.112 | [3] 0.03 | [4] 0.046 | [5] -0.009 | [6] -0.065 | [7] -0.034 | [8] -0.007 | IRAK-1-4 Inhibitor I -0.031 | ibrutinib 0.17 | [9] 0.003 | ralimetinib 0.047 | [10] -0.053 | [11] -0.045 | [12] -0.033 | [13] 0.016 | [14] -0.027 | [15] 0.019 | [16] 0.019

UBR3 isoform 4 (UniProt Q6ZT12)
inactive: erlotinib 0.016 | [1] 0.044 | [2] 0.016 | [3] 0.027 | [4] 0.005 | [5] 0.005 | [6] -0.07 | [7] -0.063 | [8] 0.032 | IRAK-1-4 Inhibitor I -0.007 | ibrutinib -0.002 | [9] -0.023 | ralimetinib 0.107 | [10] -0.009 | [11] 0.005 | [12] 0.006 | [13] -0.055 | [14] -0.016 | [15] 0.013 | [16] 0.021

TBC1D8B (UniProt Q0IIM8)
Sequence of UniProt Q0IIM8 (Q0IIM8 whole entry, looked up): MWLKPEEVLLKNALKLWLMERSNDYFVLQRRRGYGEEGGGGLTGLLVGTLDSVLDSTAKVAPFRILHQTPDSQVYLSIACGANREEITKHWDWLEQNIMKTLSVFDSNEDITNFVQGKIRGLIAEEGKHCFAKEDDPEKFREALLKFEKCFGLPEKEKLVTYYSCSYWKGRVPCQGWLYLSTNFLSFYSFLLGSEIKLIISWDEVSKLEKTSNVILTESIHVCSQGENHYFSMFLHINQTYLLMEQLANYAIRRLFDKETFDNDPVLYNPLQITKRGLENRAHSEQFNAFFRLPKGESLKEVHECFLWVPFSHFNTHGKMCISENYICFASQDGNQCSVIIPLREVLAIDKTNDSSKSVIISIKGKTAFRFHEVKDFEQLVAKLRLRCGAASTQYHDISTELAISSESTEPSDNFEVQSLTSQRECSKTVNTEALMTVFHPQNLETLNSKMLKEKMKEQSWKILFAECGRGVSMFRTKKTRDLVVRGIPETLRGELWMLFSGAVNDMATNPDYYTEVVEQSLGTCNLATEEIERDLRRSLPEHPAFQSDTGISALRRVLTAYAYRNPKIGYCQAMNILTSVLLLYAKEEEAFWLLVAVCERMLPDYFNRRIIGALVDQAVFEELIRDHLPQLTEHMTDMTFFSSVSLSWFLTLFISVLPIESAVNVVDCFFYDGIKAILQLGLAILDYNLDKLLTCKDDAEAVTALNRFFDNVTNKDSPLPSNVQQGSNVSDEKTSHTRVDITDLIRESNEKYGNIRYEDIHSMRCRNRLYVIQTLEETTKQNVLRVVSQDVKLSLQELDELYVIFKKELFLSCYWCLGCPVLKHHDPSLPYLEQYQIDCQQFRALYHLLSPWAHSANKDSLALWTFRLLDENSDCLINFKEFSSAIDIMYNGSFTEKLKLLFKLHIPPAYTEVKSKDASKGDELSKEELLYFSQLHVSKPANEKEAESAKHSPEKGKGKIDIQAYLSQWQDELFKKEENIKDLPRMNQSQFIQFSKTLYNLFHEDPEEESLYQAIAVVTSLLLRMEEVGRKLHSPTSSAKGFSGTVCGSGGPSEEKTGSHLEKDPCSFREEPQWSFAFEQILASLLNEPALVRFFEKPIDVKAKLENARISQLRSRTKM
inactive: erlotinib -0.023 | [1] -0.376 | [2] 0.036 | [3] -0.041 | [4] 0 | [5] 0.01 | [6] 0.01 | [7] 0.017 | [8] 0.063 | IRAK-1-4 Inhibitor I 0.001 | ibrutinib 0.044 | [9] -0.039 | ralimetinib -0.049 | [10] -0.017 | [11] 0.031 | [12] -0.072 | [13] 0.006 | [14] 0.016 | [15] -0.056 | [16] -0.051

TTC4 (UniProt O95801)
inactive: erlotinib 0.01 | [1] 0.013 | [2] 0.001 | [3] 0.003 | [4] 0.005 | [5] 0.007 | [6] -0.038 | [7] -0.029 | [8] 0.025 | IRAK-1-4 Inhibitor I -0.008 | ibrutinib 0.002 | [9] 0.015 | ralimetinib 0.005 | [10] 0.011 | [11] 0.03 | [12] -0.029 | [13] -0.033 | [14] 0.026 | [15] 0.029 | [16] 0

TECR (UniProt Q9NZ01)
Sequence of UniProt Q9NZ01 (Q9NZ01 whole entry, looked up): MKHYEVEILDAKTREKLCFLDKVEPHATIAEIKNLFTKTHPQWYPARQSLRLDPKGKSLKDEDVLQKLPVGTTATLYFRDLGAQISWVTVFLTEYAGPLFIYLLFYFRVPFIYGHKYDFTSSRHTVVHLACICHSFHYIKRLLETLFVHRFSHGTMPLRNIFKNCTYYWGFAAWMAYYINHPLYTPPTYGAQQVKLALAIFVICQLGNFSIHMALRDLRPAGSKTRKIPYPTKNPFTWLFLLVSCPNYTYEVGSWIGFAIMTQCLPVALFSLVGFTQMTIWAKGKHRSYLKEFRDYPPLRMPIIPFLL
inactive: erlotinib 0.024 | [1] -0.029 | [2] -0.113 | [3] 0.019 | [4] 0.083 | [5] -0.013 | [6] -0.066 | [7] -0.008 | [8] 0.028 | IRAK-1-4 Inhibitor I 0.038 | ibrutinib -0.003 | [9] 0.037 | ralimetinib 0 | [10] -0.046 | [11] -0.003 | [12] 0.044 | [13] 0.041 | [14] -0.031 | [15] 0.06 | [16] 0.025
